In PubChem BioAssay (NCI):
“And” between values parts separate entries of the source, which are not always exact repeats. Identical values can stand only once. The panel holds about 79,000 compounds, 15% with a hit somewhere; the sample as a whole holds those more often. Unmarked numbers belong to inactive results. The source made the active and inactive calls. Rule as the data show it: active = growth inhibition above about 70%; inactive = the rest.

Key:
[1] = NCI Yeast Anticancer Drug Screen. Data for the rad50 strain (AID 155);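 also: 0% = growth of vehicle-only cultures of the same strain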; details: S. cerevisiae rad50 strain growth inhibition, active compounds read high; at 50.0 µM unless noted
Procedure, shortened: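 DNA repair mutant yeast, compound exposure, growth read-out; inhibition is taken relative to vehicle.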

[2] = NCI Yeast Anticancer Drug Screen. Data for the mec2-1 strain (AID 157); details: S. cerevisiae mec2-1 strain, active compounds read high; at 50.0 µM unless noted
Procedure, shortened: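 Mutant yeast (mec2-1) grown with compound; growth inhibition relative to vehicle control reported.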

[3] = NCI Yeast Anticancer Drug Screen. Data for the sgs1 mgt1 strain (AID 161);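 also: 0% = growth of cultures given vehicle only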; details: S. cerevisiae sgs1 mgt1 strain, active compounds read high; at 50.0 µM unless noted
Procedure, shortened: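 Percent growth inhibition was derived by comparing compound-exposed mutant yeast with vehicle-exposed cultures. The strain carries alterations in DNA damage repair.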

[4] = NCI Yeast Anticancer Drug Screen. Data for the cln2 rad14 strain (AID 165);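 also: 0% = growth equal to vehicle treated cultures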; details: S. cerevisiae cln2 rad14 strain, active compounds read high; at 50.0 µM unless noted
Procedure, shortened: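 Readout is yeast growth inhibition versus vehicle-treated controls, using a strain with cln2 and rad14 alterations exposed to compound.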

[5] = NCI Yeast Anticancer Drug Screen. Data for the bub3 strain (AID 167); details: S. cerevisiae bub3 mutant strain, active compounds read high; at 50.0 µM unless noted
Procedure, shortened: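 In this screen, a yeast mutant lacking normal mitotic checkpoint function is challenged with compound. Relative growth versus vehicle gives the inhibition value.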

[6] = NCI Yeast Anticancer Drug Screen. Data for the mlh1 rad18 strain (AID 175); details: S. cerevisiae mlh1 rad18 strain growth inhibition, active compounds read high; at 50.0 µM unless noted
Procedure, shortened: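 Genetically defined yeast (DNA repair-deficient) exposed to compounds; growth inhibition determined relative to vehicle.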

Structure (SMILES)	growth inhibition [1]	growth inhibition [2]	growth inhibition [3]	growth inhibition [4]	growth inhibition [5] [%]	growth inhibition [6]
Cc1ccc(S(=O)(=O)OC2CCSCC2)cc1	-5.25%	-10.3%	7.7%	-11.9%	7.05	-4.8%
NC(N)=N/N=C(/CC1OC(=O)c2ccccc21)c1ccc2ccccc2c1 (configuration not stated)	-3.2%	-12.4%	-2.65%	6.5%	-16.1	-11.9%
Oc1ccc(-c2nc(-c3cccnc3)c(-c3ccc(F)cc3)[nH]2)cc1	5.2%	-13.7%	12.8%	8.55%	12.5	57.8%
Cc1cc(N)ccc1-c1cc(C)c(N)c(C)c1C	-39.4%	-21.9%	-7.8%	13.2%	-18.7	-15.1%
CC(C)=CCCC(C)CCOc1cccc(C)c1 (configuration not stated)	3.65%	8.3%	-6.95%	-37.5%	11.6	1.2%
CCNc1ncnc2c1nnn2CC	-5.55%	-12.2%	-15.8%	-7.75%	-27.4	6.75%
NC(=O)c1ccc(-c2csc(=S)[nH]2)s1	-1.9%	-9.7%	-15.5%	-13.1%	-19.1	-5.35%
Cc1c2c(c(C)c3c1C(=O)c1cc4c(cc1C3=O)OCO4)OCO2	-9.1%	-4.35%	-5.35%	-4.7%	-31.9	-15.4%
O=C1/C(=C/c2ccccc2)CCC2CCCCC12 (configuration not stated)	22.1%	-0.95%	-0.8%	-24.9%	-20.1	14.4%
COc1cc(Nc2cnc3cc(C(F)(F)F)ccc3n2)cc(OC)c1OC	16.9%	0.95%	21.9%	12.2%	-14.1	-1.55%
O=C1c2ccccc2C(=Cc2cccc([N+](=O)[O-])c2)c2ccccc21	15.6%	18.4%	-6.35%	9.75%	4.2	0.6%
O=C(O)CC(CS(=O)O)C(=O)O (configuration not stated)	-9.65%	-11.2%	-13.4%	1.05%	1.15	-3.7%
COc1ccc(C=O)cc1OCc1ccccc1	-10.2%	-29.4%	-3.15%	-7.35%	-18.2	7.55%
N#C/C(=C/n1c(=S)[nH]c2ccccc21)C(N)=O	-30.3%	-38.6%	-19.2%	-12.4%	-7.25	-14.6%
CS(=O)(=O)OCCN(CCOS(C)(=O)=O)c1ccc(C=Nc2ccc(C(=O)O)c(O)c2)cc1	84.3% (active)	84.5% (active)	79.5% (active)	78.7% (active)	19.8	94% (active)
C1=C(c2ccccc2)N(C2CCCCC2)C(c2ccccc2)=CN1Cc1ccccc1	45%	31.9%	69.5%	42%	50.1	70.8% (active)
CSC(C1c2ccccc2N(c2ccc(C)cc2)c2[nH]c(=O)n(C)c(=O)c21)S(=O)(=O)c1ccc(C)cc1 (configuration not stated)	23.1%	0%	-21.8%	-29%	0.15	16.6%
COC1OC2COC(C)(C)OC2C2OC(C)(C)OC12 (configuration not stated)	1.15%	5.35%	6.45%	-6.25%	-18.4	16.3%
NCCNCCNCCN	-12.4% and -8.1%	-7.65% and -20.7%	3.1%	-28.9%	-5.35	-19.4% and 29.1%
Cc1ccc(-c2nc3ccc(Cl)cc3[nH]2)cc1	-10.7%	9.1%	41.6%	17.1%	30.1	42.1%
CC(C)c1cccc(C(C)C)c1NC(=O)C(=O)Cc1nc2ccc([N+](=O)[O-])cc2[nH]c1=O	26.6%	19.6%	34.6%	25.3%	24.6	40.8%

Structure (SMILES)	growth inhibition [1]	growth inhibition [2]	growth inhibition [3]	growth inhibition [4]	growth inhibition [5] [%]	growth inhibition [6]
CCCSc1nc(C(=O)O)cc(=O)[nH]1	-8.9%	-13.8%	-4.8%	-44.2%	-5.1	-8.15%
CCOc1cc2c(cc1C(C)c1ccc(OC)c(C)c1)OCO2 (configuration not stated)	11.1%	5.6%	-2.3%	74% (active)	26.2	5.7%
CC(C)=CC(=O)O	3.2%	-3.3%	-9.3%	20.3%	2.1	7.9%
Fc1ccccc1C1SCc2nc3cc4ccccc4cc3n21 (configuration not stated)	-33.6%	-17.8%	0.95%	-1.45%	-0.95	40%
CCN(c1ccccc1)S(=O)(=O)C(C)S(=O)(=O)N(CC)c1ccccc1	-1.05%	-10.5%	-1.2%	-19.8%	2.2	-6.85%
Oc1ccc2ccccc2c1/C=C/c1ccc2c(Br)cc(Br)c(O)c2n1	60.6%	41.1%	28.7%	38%	64.9	65.3%
BrCC1CN=C(c2ccccc2)O1 (configuration not stated)	-5.55%	-4%	2.65%	-26.1%	1.6	-2.95%
Nc1cccc(B(O)O)c1	-16.6%	-65%	-34.3%	-5.75%	-29.6	-15.8%
Cc1ccc(S(=O)(=O)ONNc2nccc3ccccc23)cc1	16.9%	7.05%	1.55%	-16.8%	1.15	19.4%
O=C(O)CCC(=O)N1c2ccccc2CC1c1c[nH]c2ccccc12 (configuration not stated)	-8.45%	-13.9%	-6.55%	18.6%	2	5.6%
CCNc1cc(Cl)c(C(=O)O)cc1[N+](=O)[O-]	-8.8%	20.9%	15.3%	-22.7%	-8.75	-8.65%
CC12Nc3ccccc3N1C(=O)c1ccccc12 (configuration not stated)	15.7%	6.15%	-34.8%	1.95%	-1	-0.5%
CCC(=N\NC(=S)NCCN(C)C)/C(C)=N/NC(=S)NCCN(C)C	57%	13.2%	52.2%	4.95%	16.5	54.9%
CCCC1([N+](=O)[O-])c2ccccc2-c2ccc([N+](=O)[O-])cc21 (configuration not stated)	20.4%	7.9%	22.4%	11%	46.1	49.7%
O=C(O)Cc1ccc(-c2cn3c(n2)sc2ccccc23)cc1	58.1%	22.3%	0.05%	5.45%	24.8	16.4%
CC1(C)SCc2nc3ccccc3n21	-9.75%	-34.9%	12.2%	21.9%	19.1	6.3%
O=[N+]([O-])c1cc(F)ccc1S(=O)(=O)c1ccccc1	31.6%	-40.5%	7.8%	1.85%	-23.2	0.65%
COc1cc(CC2(C#N)c3ccccc3C=CN2C(=O)c2ccccc2)c(Oc2cc(CC3(C#N)c4ccccc4C=CN3C(=O)c3ccccc3)ccc2OC)cc1OC (configuration not stated)	4.65%	8.85%	15.3%	-5.6%	3.85	32.9%
CN(C(=O)c1cccc([N+](=O)[O-])c1)C1CCCCC1	2.6%	34.5%	32.6%	-4.7%	22.4	14.2%
COc1ccc(CCC(=O)c2ccc(N)cc2)cc1	-22.1%	-16.4%	-0.65%	-11.5%	-3.75	-22.3%
CC(=O)Nc1ccc(S(=O)(=O)O)c(OC(C)=O)c1	20.8%	-7.2%	9.85%	-11.8%	7.35	19.1%
